Laboratory results taken from the antibiotic and cytotoxicity screens of Wong et al. (2023).
The whole screen tested about 39,000 compounds, of which about 1,500 (3.8%) were called active. What follows is part of a selection rich in actives, with near analogues and random picks from the rest.

tested on: HSkMC (human skeletal muscle cells); test: cytotoxicity call (relative viability < 0.9); conditions: 10 µM

Q: For `CN(C)CCCCNC(=O)[C@H]1C[C@H]2C(=O)N[C@@H](Cc3ccccc3)C(=O)N2[C@H]1c1cccc(OCCO)c1`, which cytotoxicity call is on record?
A: Its cytotoxicity call is “inactive”.

Q: How did the cytotoxicity call turn out when `C[C@@H]1CN([C@H](C)CO)C(=O)CCCn2cc(nn2)CO[C@H]1CN(C)C(=O)Nc1ccc(N2CCN(C)CC2)cc1` was run?
A: Its cytotoxicity call is “inactive”.

Q: `CSCC[C@H](NC(=O)[C@H](Cc1c[nH]c2ccccc12)NC(=O)CNC(=O)[C@@H](NC(=O)[C@H](Cc1ccc(OS(=O)(=O)O)cc1)NC(=O)[C@H](CC(=O)O)NC(=O)[C@H](CCC(N)=O)NC(=O)[C@@H]1CCC(=O)N1)[C@@H](C)O)C(=O)N[C@@H](CC(=O)O)C(=O)N[C@@H](Cc1ccccc1)C(N)=O` was tested. Which cytotoxicity call did it give?
A: Its cytotoxicity call is “inactive”.

Q: For `CO[C@H]1CN(C)C(=O)c2ccc(NS(=O)(=O)CC(F)(F)F)cc2OC[C@H](C)N(C(=O)NC(C)C)C[C@H]1C`, which cytotoxicity call is on record?
A: Its cytotoxicity call is “inactive”.

Q: `C[C@@H]1CN([C@H](C)CO)S(=O)(=O)c2ccc(-c3cncnc3)cc2O[C@H]1CN(C)C(=O)Cc1ccncc1` was tested. Which cytotoxicity call did it give?
A: Its cytotoxicity call is “inactive”.

Q: For `CC(=O)Oc1cc2c(c(C)c1OC(C)=O)CC=C1[C@@]2(C)CC[C@@]2(C)[C@H]3C[C@](C)(C(=O)O)CC[C@]3(C)CC[C@]12C`, which cytotoxicity call is on record?
A: The cytotoxicity call was “active”.

Q: With `COc1ccc(NC(=O)Nc2ccc3c(c2)CC(=O)N([C@H](C)CO)C[C@H](C)[C@H](CN(C)Cc2ccc(Cl)c(Cl)c2)O3)cc1` as the compound, how does the cytotoxicity call read?
A: Its cytotoxicity call is “inactive”.

Q: `C[C@H](CO)N1C[C@H](C)[C@@H](CN(C)Cc2ccncc2)Oc2c(NS(=O)(=O)c3ccccc3)cccc2C1=O` was tested. Which cytotoxicity call did it give?
A: The cytotoxicity call was “inactive”.

Q: Which cytotoxicity call does the source give for `COc1ccc(C#Cc2ccc3c(c2)[C@]2(C(=O)N3)[C@H](C(N)=O)[C@H]3C(=O)O[C@H](c4ccccc4)[C@H](c4ccccc4)N3[C@@H]2c2ccc(OCCO)cc2)cc1` here?
A: The cytotoxicity call was “inactive”.

Q: With `C[C@@H]1CCCCO[C@H](CN(C)C(=O)Nc2ccc3c(c2)OCO3)[C@H](C)CN([C@H](C)CO)C(=O)c2cc(NS(=O)(=O)c3ccccc3)ccc2O1` as the compound, how does the cytotoxicity call read?
A: Its cytotoxicity call is “inactive”.

Q: `C[C@@H]1CCCCO[C@H](CN(C)Cc2ccc(C(F)(F)F)cc2)[C@H](C)CN([C@@H](C)CO)C(=O)c2cc(NS(=O)(=O)c3ccc(Cl)cc3)ccc2O1` was tested. Which cytotoxicity call did it give?
A: Its cytotoxicity call is “active”.

Q: For `C[C@@H]1CN([C@@H](C)CO)C(=O)Cc2cc(NC(=O)Nc3ccccc3)ccc2O[C@H]1CN(C)Cc1ccc(Cl)c(Cl)c1`, which cytotoxicity call is on record?
A: The cytotoxicity call was “inactive”.

Q: With `C[C@H]1CN([C@@H](C)CO)C(=O)c2cc(NC(=O)Nc3ccc(C(F)(F)F)cc3)ccc2O[C@@H]1CN(C)Cc1ccc(C(F)(F)F)cc1` as the compound, how does the cytotoxicity call read?
A: The cytotoxicity call was “active”.

Q: Which cytotoxicity call does the source give for `Cc1noc(C)c1S(=O)(=O)Nc1ccc2c(c1)CC(=O)N([C@@H](C)CO)C[C@@H](C)[C@H](CN(C)S(=O)(=O)c1ccccc1)O2` here?
A: The cytotoxicity call was “inactive”.

Q: `COCCN1CCO[C@@H]2CN(Cc3cnn(C)c3)C[C@@H]21` was tested. Which cytotoxicity call did it give?
A: The cytotoxicity call was “inactive”.

Q: With `C[C@H]1CN([C@@H](C)CO)C(=O)c2cc(NC(=O)Nc3ccc(C(F)(F)F)cc3)ccc2O[C@@H]1CN(C)S(=O)(=O)c1ccc(Cl)cc1` as the compound, how does the cytotoxicity call read?
A: Its cytotoxicity call is “inactive”.

Q: With `COc1ccc2cc(S(=O)(=O)N[C@H](CC(=O)N[C@H](Cc3ccc(CN4[C@H](C)CCC[C@@H]4C)cc3)C(=O)N(C)C(C)C)c3ccc4c(c3)OCO4)ccc2c1` as the compound, how does the cytotoxicity call read?
A: The cytotoxicity call was “inactive”.

Q: How did the cytotoxicity call turn out when `Cc1ccc(S(=O)(=O)Nc2ccc3c(c2)C(=O)N([C@H](C)CO)C[C@@H](C)[C@H](CN(C)C(=O)Nc2cccc4ccccc24)OCCCC[C@H](C)O3)cc1` was run?
A: The cytotoxicity call was “inactive”.

Q: `C[C@@H]1CN([C@H](C)CO)C(=O)c2c(c3ccccc3n2C)-c2ccccc2CO[C@H]1CN(C)Cc1ccc2c(c1)OCO2` was tested. Which cytotoxicity call did it give?
A: The cytotoxicity call was “inactive”.

Q: Which cytotoxicity call does the source give for `C[C@H]1CCCCO[C@H](CN(C)C(=O)Nc2ccc(C(F)(F)F)cc2)[C@@H](C)CN([C@@H](C)CO)C(=O)c2cc(NS(C)(=O)=O)ccc2O1` here?
A: The cytotoxicity call was “inactive”.

Q: With `C[C@@H]1CN([C@H](C)CO)C(=O)c2cc(NC(=O)Nc3ccc(F)cc3)ccc2O[C@@H](C)CCCCO[C@@H]1CN(C)CC1CCCCC1` as the compound, how does the cytotoxicity call read?
A: Its cytotoxicity call is “active”.

Q: `C[C@@H]1CN([C@@H](C)CO)C(=O)Cc2cc(NC(=O)Cn3cnnn3)ccc2O[C@H]1CN(C)C(=O)Nc1ccc(F)cc1` was tested. Which cytotoxicity call did it give?
A: The cytotoxicity call was “inactive”.

Q: Which cytotoxicity call does the source give for `O=C1CN(S(=O)(=O)Cc2ccccc2)C[C@H]2[C@H](c3ccc(C#Cc4cccc(F)c4)cc3)[C@@H](CO)N12` here?
A: The cytotoxicity call was “inactive”.

Q: With `C[C@H](CO)N1C[C@H](C)[C@H](CN(C)S(=O)(=O)c2cn(C)cn2)Oc2ccc(NC(=O)Cc3ccccc3)cc2C1=O` as the compound, how does the cytotoxicity call read?
A: The cytotoxicity call was “inactive”.

Q: Which cytotoxicity call does the source give for `C[C@H]1CN([C@@H](C)CO)C(=O)c2c(c3ccccc3n2C)-c2ccccc2CO[C@@H]1CN(C)Cc1ccc(-c2ccccc2)cc1` here?
A: Its cytotoxicity call is “inactive”.

Q: For `C[C@@H]1CN([C@@H](C)CO)S(=O)(=O)c2ccc(-c3cncnc3)cc2O[C@H]1CN(C)C(=O)c1ccc2c(c1)OCO2`, which cytotoxicity call is on record?
A: The cytotoxicity call was “inactive”.

Q: Which cytotoxicity call does the source give for `C[C@H]1CN([C@@H](C)CO)C(=O)c2cc(C3=CCCCC3)cnc2O[C@H]1CN(C)C(=O)CN1CCOCC1` here?
A: The cytotoxicity call was “inactive”.

Q: With `COc1ccc(S(=O)(=O)Nc2ccc3c(c2)CC(=O)N([C@H](C)CO)C[C@H](C)[C@@H](CN(C)S(=O)(=O)c2ccccc2)O3)cc1` as the compound, how does the cytotoxicity call read?
A: Its cytotoxicity call is “inactive”.

Q: With `COc1ccc(NC(=O)N(C)C[C@H]2OCCCC[C@@H](C)Oc3ccc(NC(=O)NC(C)C)cc3C(=O)N([C@H](C)CO)C[C@H]2C)cc1` as the compound, how does the cytotoxicity call read?
A: The cytotoxicity call was “inactive”.

Q: `CC(=O)/C(C)=N/O` was tested. Which cytotoxicity call did it give?
A: Its cytotoxicity call is “inactive”.

Q: How did the cytotoxicity call turn out when `C[C@@H]1CN([C@@H](C)CO)C(=O)c2cc(NC(=O)Nc3ccccc3)ccc2O[C@H]1CN(C)S(C)(=O)=O` was run?
A: The cytotoxicity call was “inactive”.

Q: `C[C@H](CO)N1C[C@H](C)[C@H](CN(C)S(=O)(=O)c2cccs2)Oc2c(NC(=O)Nc3cccc4ccccc34)cccc2C1=O` was tested. Which cytotoxicity call did it give?
A: Its cytotoxicity call is “inactive”.

Q: With `CNC(=O)c1c(F)cccc1Nc1nc(Nc2cc3c(cc2OC)CCN3C(=O)CN(C)C)nc2[nH]ccc12` as the compound, how does the cytotoxicity call read?
A: The cytotoxicity call was “active”.

Q: For `CCCCCCCCCCCCCCCC[N+](C)(C)Cc1ccccc1.[Cl-]`, which cytotoxicity call is on record?
A: The cytotoxicity call was “active”.

Q: Which cytotoxicity call does the source give for `COc1ccc2c3c([nH]c2c1)[C@H](CO)N(C[C@]13CCN(CCc2ccccc2)CC1)C(=O)CN1CCOCC1` here?
A: The cytotoxicity call was “inactive”.

Q: How did the cytotoxicity call turn out when `C[C@H](CO)N1C[C@H](C)[C@H](CN(C)Cc2ccc(Oc3ccccc3)cc2)Oc2ccc(NS(=O)(=O)c3ccccc3)cc2C1=O` was run?
A: Its cytotoxicity call is “inactive”.

Q: With `C[C@@H]1CN([C@H](C)CO)C(=O)c2cccc(NC(=O)c3ccc(-c4nccs4)cc3)c2O[C@@H]1CN(C)Cc1ccc2c(c1)OCO2` as the compound, how does the cytotoxicity call read?
A: Its cytotoxicity call is “inactive”.

Q: How did the cytotoxicity call turn out when `C[C@@H]1CN([C@@H](C)CO)C(=O)c2cc(NC(=O)CCCN(C)C)ccc2O[C@H]1CN(C)Cc1ccc2c(c1)OCO2` was run?
A: The cytotoxicity call was “inactive”.

Q: Which cytotoxicity call does the source give for `CCCn1c(=O)[nH]c2nc(-c3ccc(S(=O)(=O)N4CCN(c5ccc(Cl)cc5)CC4)cc3)[nH]c2c1=O` here?
A: The cytotoxicity call was “active”.
